Assay outcomes as filed in PubChem BioAssay.
HPGD block: qHTS Assay for Inhibitors of HPGD (15-Hydroxyprostaglandin Dehydrogenase); AID 894, 2007; purified HPGD, NADH fluorescence kinetic, PGE2 substrate; Potency, µM, inactives show at the top dose activity change, negative = inhibition, most hits filed as inhibitors; 15-hydroxyprostaglandin dehydrogenase [NAD(+)] (Homo sapiens), P15428; hit rate 4.3% among 150,000; active = well fitted inhibition curve with a large enough effect, not every such curve was filed as active; inconclusive = small, poorly fitted or top-dose-only effect, or another doubt; inactive = no such curve, though single readings can be large or run the other way; also: potency is read from the fitted curve at half-maximal effect
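NADH formation kinetics: reaction with 30 uM PGE2 and 1 mM NAD+ (final), 20 nM enzyme, Tris-HCl pH 8 with Tween 20, after 15 min compound preincubation at room temperature. Fluorescence change, last versus first of five reads.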
IMPase Li cell: qHTS Assay for Identifying the Cell-Membrane Permeable IMPase Inhibitors: Potentiation with Lithium | Potency, µM (titrated, usually from 59.4 µM), without a hit: top-dose activity, negative = IMPase inhibition, usual class: inhibitors | CHO-M1 cells, IP1 TR-FRET (IP-One), carbachol + lithium | hit rate 0.35% among 210,000;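 also: IP1 builds up when IMPase is blocked and the TR-FRET signal falls; potency is read from the fitted curve at half-maximal effect; plate controls were basal vehicle for no effect and high inhibitor control for full effect; nearly all actives have a fitted effect of over 50% in size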
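CHO cells stably expressing M1 receptor (2000/well, cultured 16–30 h) treated 30 min at 37C with compound plus low lithium. Cytosolic IP1 by TR-FRET (665/620 ratio and 620 channel) after 10 min lysis; AC50 by Hill fit.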
ALOX12 inhib: qHTS Assay for Inhibitors of 12-hLO (12-human lipoxygenase); Polyunsaturated fatty acid lipoxygenase ALOX12 (Homo sapiens), P18054; purified 12-hLO, xylenol orange hydroperoxide absorbance; Potency, µM (series often up to 57.1 µM), for the others: at the top dose activity change, negative = inhibition, actives largely listed as inhibitors; hit rate 0.12% among 150,000; also: potency is read from the fitted curve at half-maximal effect; nearly all actives have a fitted effect of over 55% in size
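Lipoxygenase turnover measured by absorbance at 573 and 405 nm after Fe-XO development. Human 12hLO 150 nM, arachidonate 40 uM, pH 7.0 Hepes buffer with detergent; 15 min compound preincubation, 30 min reaction.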
NPSR antagonist: qHTS Assay for Antagonists of the Neuropeptide S Receptor: cAMP Signal Transduction. Q6W5P4. CHO-NPSR cells, cAMP TR-FRET, antagonist mode. Potency, µM (doses to about 38.3 µM), without a hit: at the top dose activity change, negative = inhibition, hits mostly inhibitors. hit rate 1% among 220,000; also: potency is read from the fitted curve at half-maximal effect; nearly all actives have a fitted effect of over 50% in size
Target sequence (Q6W5P4 whole entry, looked up): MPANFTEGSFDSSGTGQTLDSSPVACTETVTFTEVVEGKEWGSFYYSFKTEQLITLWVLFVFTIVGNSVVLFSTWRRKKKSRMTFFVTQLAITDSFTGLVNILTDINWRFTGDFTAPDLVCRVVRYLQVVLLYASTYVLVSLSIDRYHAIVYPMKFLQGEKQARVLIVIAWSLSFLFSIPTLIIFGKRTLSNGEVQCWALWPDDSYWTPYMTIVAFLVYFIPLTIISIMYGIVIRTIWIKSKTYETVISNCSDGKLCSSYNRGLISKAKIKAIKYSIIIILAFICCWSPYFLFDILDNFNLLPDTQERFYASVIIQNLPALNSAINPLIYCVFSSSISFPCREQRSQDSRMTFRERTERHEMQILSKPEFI
ALDH1A1 block: qHTS Assay for Inhibitors of Aldehyde Dehydrogenase 1 (ALDH1A1); Potency, µM (titrated, usually from 75.3 µM), without a hit: top-dose activity, negative = inhibition, usual class: inhibitors; Aldehyde dehydrogenase 1A1 (Homo sapiens), P00352; hit rate 7.3% among 220,000; Purified ALDH1A1, NADH fluorescence, propionaldehyde substrate; active = well fitted inhibition curve with a large enough effect, not every such curve was filed as active; inconclusive = small, poorly fitted or top-dose-only effect, or another doubt; inactive = no such curve, though single readings can be large or run the other way;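 also: potency is read from the fitted curve at half-maximal effect; plate controls were no enzyme wells and a reference inhibitor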
IMPase inh: qHTS Assay for Identifying the Cell-Membrane Permeable IMPase Inhibitors; Inositol monophosphatase 1 (Rattus norvegicus), P97697; CHO-M1 cells, IP1 accumulation, HTRF TR-FRET ratio; inhibition (IP1 accumulation), % at 46.1 µM; 120,000 tested, under 10 active; AID 901, 2007; active = well fitted curve in the direction sought with a large enough effect in the signal ratio, not every such curve was filed as active; inconclusive = small, poorly fitted or top-dose-only effect, or a change in a side signal; inactive = no such curve, though single readings can be large or run the other way; the % refers to the signal ratio;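 also: cells stimulated with carbachol in lithium chloride buffer; plate controls were DMSO basal wells for no effect and reference inhibitor wells for full effect; higher means more IMPase inhibition seen as more IP1 and lower FRET ratio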
Target sequence (P97697 whole entry, looked up): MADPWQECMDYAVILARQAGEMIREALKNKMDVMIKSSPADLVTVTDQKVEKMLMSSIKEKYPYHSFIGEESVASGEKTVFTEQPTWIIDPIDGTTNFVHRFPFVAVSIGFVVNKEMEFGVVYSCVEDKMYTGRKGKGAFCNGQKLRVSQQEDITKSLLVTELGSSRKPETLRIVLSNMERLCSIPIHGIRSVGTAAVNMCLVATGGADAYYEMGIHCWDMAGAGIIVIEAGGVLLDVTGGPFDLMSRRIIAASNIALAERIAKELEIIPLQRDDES
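CHO-M1 cells (CHO stably expressing M1 receptor), compound up to 46 uM final, stimulated with carbachol (50 uM as added) in buffer with 50mM LiCl, pH 7.4, 30 min at 37C. Cytosolic IP1 read by TR-FRET; AC50 from Hill fits.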
Starred values were filed as active, the others as inactive; u = inconclusive; x = no result shown; [ ] = dose if it differs, or a comment. Sampled rows, rich in hits. Any-hit rate of the full collection: about 8.9%. Unless noted, calls follow the shape of the dose curve; as a rule, active = well fitted curve in the direction sought with a large enough effect; inconclusive = small, poorly fitted or top-dose-only effect, or another doubt; inactive = no such curve, though single readings can be large; an effect the other way counts as inactive or inconclusive. Unless noted, % is scaled to controls: 0 for no effect and ±100 for the full control effect.

SMILES | HPGD block | IMPase Li cell | ALOX12 inhib | NPSR antagonist | ALDH1A1 block | IMPase inh
CCN(C(=O)c1cc2ccccc2oc1=O)c1cccc(C)c1 | u | 18.8%[38.3 µM] | 14.4% | -12.1%[46.1 µM] | 14.1µM* | 5.9
Cc1ccc2nc(C)c(C(=O)NN=C3CCCCCC3)n2c1 | x | 10.6% | x | 0.4% | 7.94µM* | x
Cc1ccccc1NC(=O)Cn1nnc2c(cnn2-c2ccc(F)cc2)c1=O | -13.4% | -5.7%[38.3 µM] | 1.4% | -4.2%[46.1 µM] | 2.7% | 8.8
COc1ccc(-c2nc3cccc(C)n3c2NCc2ccco2)cc1OC | u | 1.3% | -2.8% | -11.6%[46.1 µM] | u | -7.0
Cc1ccc(Cn2nnc3c(=O)n(Cc4cccc(C)c4)cnc32)cc1 | 5.01µM* | 4.3% | -5.5% | 8.4%[46.1 µM] | 6.3% | 18.4
COC(=O)C1CCN(CC(=O)Nc2cc(C)c3c(=O)oc4ccccc4c3n2)CC1 | x | x | x | x | x | 5.8
COc1cc(/C=N/NC(=O)c2ccc(Cn3cc([N+](=O)[O-])cn3)o2)cc(Br)c1O | x | 0.0% | x | 44.2% | 3.2% | x
CCOc1cccc(OCCOc2ccc(C(=O)c3ccccc3)cc2)c1 | -8.0% | 4.8% | -1.3% | -12.7% | 2.6% | x
Cc1ccc(N2C(=O)[C@@H]3[C@H](C2=O)C2c4ccccc4C=CN2[C@@H]3C(=O)c2ccco2)c(C)c1 (some centres undefined) | 35.5µM* | 14.4%[38.3 µM] | -23.4% | -12.5%[46.1 µM] | 7.94µM* | 6.5
CCOC(=O)c1sc2ncn(C(C)C(=O)OCC)c(=O)c2c1C (centres undefined) | -11.7% | 30.5%[38.3 µM] | -4.1% | -6.0%[46.1 µM] | 4.9% | -8.7
COC(=O)c1ccc(C)cc1 | -8.4% | 1.1% | -1.6% | x | -10.3% | x
Nc1c(NCc2ccccc2)c2ccccc2oc1=O | u | 13.4%[38.3 µM] | -23.3% | -20.1%[46.1 µM] | 22.4µM* | 7.2
Cc1cc(C)c(C)c(S(=O)(=O)N2CCCCC2C(=O)O)c1C (centres undefined) | x | -14.0% | x | -6.0% | 11.6% | x
c1ccc(CN2CCC(Nc3nc(-c4ccccc4)nc4ccccc34)CC2)cc1 | -8.4% | 35.0%[38.3 µM] | -13.3% | u | 0.0% | 1.0
Cc1nc(Cl)cc(CS(=O)(=O)c2ccc(Cl)cc2)n1 | x | -7.3% | x | 8.9% | 20µM* | x
Cc1cccc(OCCCc2c(C)n[nH]c2C)c1 | -10.3% | -0.3%[38.3 µM] | 8.0% | -4.9%[46.1 µM] | 0.5% | 6.7
CC1CCN(C(=O)c2ccc3c(c2NCCO)C(=O)c2ccccc2C3=O)CC1 | 22.4µM* | 29.7%[38.3 µM] | -5.1% | -16.3%[46.1 µM] | u | u
Cc1cc(C)c(C#N)c(SCC(=O)c2cccs2)n1 | 15.8µM* | 31.5%[38.3 µM] | 0.5% | -13.3%[46.1 µM] | u | 2.4
COC(=O)C1=C(C)NC(C)=C(C(=O)OC)C1c1ccco1 | x | x | x | -8.5%[7.67 µM] | x | x
O=C(Nc1nc(-c2ccco2)c(-c2ccco2)s1)C1CC(=O)N(c2ccc3c(c2)OCCO3)C1 (centres undefined) | u | 33.9%[38.3 µM] | u | -12.6%[46.1 µM] | 1.12µM* | -1.2
COc1ccc(CCNc2c([N+](=O)[O-])c(=O)oc3ccccc23)cc1OC | 15.8µM* | -2.6%[38.3 µM] | -3.5% | -11.1%[46.1 µM] | -0.2% | 4.3
CC(C)Cc1nc2c(nnn2Cc2ccccc2F)c(=O)[nH]1 | x | x | x | -4.8% | x | x
O=c1c(CCc2ccccc2)nc2cnc(Oc3ccccc3)nc2n1C1CC1 | x | -0.2% | x | x | 11.2µM* | x
CN(C)Cc1cc(C(C)(C)C)c(O)c(C(C)(C)C)c1 | -1.9% | -4.4%[38.3 µM] | -12.8% | 0.7%[46.1 µM] | u | 1.7
Cc1nn(-c2ccccc2)c(C)c1NC(=O)Cc1cccs1 | 15.8µM* | 7.7% | 0.0% | 2.9% | -4.1% | x
Cc1nn(-c2ccccc2)c(Cl)c1C(=O)NCC(C)C | 10µM* | 7.0%[38.3 µM] | -2.2% | -2.7%[46.1 µM] | 10.7% | 2.0
O=[N+]([O-])c1cc(Cl)c2cccnc2c1O | x | -2.3% | x | -40.8% | -9.7% | x
CCOC(=O)N1CCN(C(=O)COc2ccccc2[N+](=O)[O-])CC1 | x | -1.5% | x | 7.0% | -4.3% | x
O=C(CN1C(=O)/C(=C\C=C\c2ccccc2)SC1=S)Nc1ccc(F)cc1 | -24.5% | 3.4% | -1.7% | -27.8% | 16.6% | x
